According to PubChem BioAssay (NCATS):
Records with an inconclusive call do not appear. Activity calls are given as the source filed them. Calls come from the whole dose curve; as a rule, active = well fitted inhibition curve with a large enough effect; inconclusive = small, poorly fitted or top-dose-only effect; inactive = flat fitted curve, though single readings scatter.

Experiments:
CRL-7250 = normal cell line; experiment: Cytotoxic Profiling of Annotated Libraries Using Quantitative High-Throughput Screening (AID 1296008); settings: Five cell lines viability, CellTiter-Glo ATP luminescence, 48-72 h; max response: stronger effect = lower value; for max response: % is set by controls: 0 for no effect and ±100 for the full control effect
Summary of the method: (§1)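 Compounds were pin-transferred onto cells and incubated 48 or 72 hr at 37 degree Celsius, 95% humidity. CellTiter-Glo was added, plates sat 10 min at room temperature, then ATP-coupled luminescence was imaged as the viability read-out.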

HEK293 = experiment: as above; settings: Five cell lines viability, CellTiter-Glo ATP luminescence, 48-72 h; max response: stronger effect = lower value
Summary of the method: as §1

HaCat [1] = experiment: as above; settings: Five cell lines viability, CellTiter-Glo ATP luminescence, 48-72 h; max response: stronger effect = lower value
Summary of the method: as §1

KB-3-1 = experiment: as above; settings: Five cell lines viability, CellTiter-Glo ATP luminescence, 48-72 h; max response: stronger effect = lower value
Summary of the method: as §1

NIH3T3 = experiment: as above; settings: Five cell lines viability, CellTiter-Glo ATP luminescence, 48-72 h; max response: stronger effect = lower value
Summary of the method: as §1

MCC-13 = experiment: qHTS assay to identify novel small-molecules to repurpose for Merkel cell carcinoma treatment (AID 1296009); settings: MCC and control cell lines, CellTiter-Glo viability, 72 h; series mostly up to 46 µM
Summary of the method: (§2)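 Cells exposed to NPC (8-point) and MIPE (11-point) compound dilutions for 72 hr at 37 degree celsius; viability read by CellTiter-Glo luminescence, normalized to no-cell and DMSO in-plate controls.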

MCC-26 = experiment: as above; settings: MCC and control cell lines, CellTiter-Glo viability, 72 h; series mostly up to 46 µM
Summary of the method: as §2

MKL-1 = experiment: as above; settings: MCC and control cell lines, CellTiter-Glo viability, 72 h; series mostly up to 46 µM
Summary of the method: as §2

MKL-2 = experiment: as above; settings: MCC and control cell lines, CellTiter-Glo viability, 72 h; series mostly up to 46 µM
Summary of the method: as §2

HEK293T = experiment: as above; settings: MCC and control cell lines, CellTiter-Glo viability, 72 h; at 44.8 µM (top of the series) unless noted
Summary of the method: as §2

HACAT [2] = experiment: as above; settings: MCC and control cell lines, CellTiter-Glo viability, 72 h; at 44.8 µM (top of the series) unless noted
Summary of the method: as §2

P94_40 = experiment: qHTS profiling for inhibitors of Plasmodium falciparum proliferation (AID 504749); settings: P. falciparum in erythrocytes, SYBR Green DNA, 72 h; series mostly up to 28.7 µM
Summary of the method: (§3)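 P. falciparum-infected erythrocytes (0.3% parasitemia, 2.5% hematocrit final) were exposed to compounds for 72 h at 37 C in 5% CO2, then lysed with SYBR Green buffer overnight at room temperature; parasite DNA fluorescence was normalized to artemisinin and DMSO controls.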

PAD = experiment: as above; settings: P. falciparum in erythrocytes, SYBR Green DNA, 72 h; series mostly up to 28.7 µM
Summary of the method: as §3

PC26 = experiment: as above; settings: P. falciparum in erythrocytes, SYBR Green DNA, 72 h; series mostly up to 28.7 µM
Summary of the method: as §3

PC49 = experiment: as above; settings: P. falciparum in erythrocytes, SYBR Green DNA, 72 h; series mostly up to 28.7 µM
Summary of the method: as §3

SC27B = experiment: as above; settings: P. falciparum in erythrocytes, SYBR Green DNA, 72 h; series mostly up to 28.7 µM
Summary of the method: as §3

TAB109 = experiment: as above; settings: P. falciparum in erythrocytes, SYBR Green DNA, 72 h; series mostly up to 28.7 µM
Summary of the method: as §3

TAB113 = experiment: as above; settings: P. falciparum in erythrocytes, SYBR Green DNA, 72 h; series mostly up to 28.7 µM
Summary of the method: as §3

TAB165 = experiment: as above; settings: P. falciparum in erythrocytes, SYBR Green DNA, 72 h; series mostly up to 28.7 µM
Summary of the method: as §3
Note: nearly all actives have a fitted effect of over 60% in size.
Potency is the fitted concentration of half-maximal effect.

NC(=O)COCCN1CCN(C(c2ccccc2)c2ccc(Cl)cc2)CC1 (stereo not given)
inactive: max response (CRL-7250) 0.918% | max response (HEK293) 1.14% | max response (HaCat [1]) -16.4% | max response (KB-3-1) -17.1% | outcome (NIH3T3) | Potency (MCC-13) | Potency (MCC-26) | Potency (MKL-1) | Potency (MKL-2)

CCCCC(CC)COC(=O)c1ccccc1C(=O)O (stereo not given)
inactive: max response (CRL-7250) -9.5% | outcome (HEK293) | max response (HaCat [1]) -1.62% | max response (KB-3-1) -15.1% | max response (NIH3T3) -2.08% | outcome (HEK293T) inactive [at 92 µM] | Potency (MCC-13) | Potency (MCC-26) | Potency (MKL-1) | Potency (MKL-2)

CC(C)=CCC/C(C)=C/CC/C(C)=C/CCC(=O)OC/C=C(\C)CCC=C(C)C
inactive: max response (CRL-7250) -7.77% | max response (HEK293) -2.81% | outcome (HaCat [1]) | max response (KB-3-1) -12.9% | outcome (NIH3T3) | outcome (HACAT [2]) | Potency (MCC-13) | Potency (MKL-1) | Potency (MKL-2)

COc1cc(C(=O)OC(COCCC(C)C)CN2CCOCC2)cc(OC)c1OC (stereo not given)
inactive: max response (CRL-7250) -2.39% | outcome (HEK293) | max response (HaCat [1]) -1.64% | outcome (KB-3-1) | max response (NIH3T3) 3.87% | outcome (HEK293T) | Potency (MCC-13) | Potency (MCC-26) | Potency (MKL-1) | Potency (MKL-2)

CC(=O)OCC[N+](C)(C)C
inactive: max response (CRL-7250) -0.18% | outcome (HEK293) | max response (HaCat [1]) -14.7% | max response (KB-3-1) 2.39% | max response (NIH3T3) 3.81% | outcome (HEK293T) | Potency (MCC-13) | Potency (MCC-26) | Potency (MKL-1)

C[N+](C)(CCOc1ccccc1)Cc1cccs1
inactive: max response (CRL-7250) -3.68% | max response (HEK293) -16.4% | max response (HaCat [1]) 2.51% | max response (KB-3-1) -7.87% | max response (NIH3T3) -2.33% | Potency (MCC-13) | Potency (MCC-26) | Potency (MKL-1) | Potency (MKL-2)

CN1C(=O)c2ccccc2C1=O
inactive: max response (CRL-7250) 3.83% | max response (HEK293) -4.39% | max response (HaCat [1]) -13.2% | max response (KB-3-1) -21% | max response (NIH3T3) -7.13% | Potency (MCC-13) | Potency (MKL-1) | Potency (MKL-2)

OC(CCCN1CCCCC1)(c1ccccc1)c1ccccc1
inactive: max response (CRL-7250) -11.1% | max response (HEK293) -39.9% | max response (HaCat [1]) -16% | max response (KB-3-1) -5.63% | max response (NIH3T3) -14.5% | Potency (MCC-13) | Potency (MCC-26) | Potency (MKL-1) | Potency (MKL-2)

O=P(O)(O)OCC(O)CO (stereo not given)
inactive: max response (CRL-7250) -2.69% | max response (HEK293) -2.36% | max response (HaCat [1]) 0.361% | max response (KB-3-1) -6.39% | outcome (NIH3T3) | Potency (MCC-13) | Potency (MCC-26) | Potency (MKL-1) | Potency (MKL-2)

CCN(CC)C(=O)C1CN2CCc3cc(OC)c(OC)cc3C2CC1OC(C)=O (stereo not given)
inactive: max response (CRL-7250) -9.43% | outcome (HEK293) | outcome (HaCat [1]) | max response (NIH3T3) -5.34% | outcome (HACAT [2]) | outcome (HEK293T) | Potency (MCC-13) | Potency (MCC-26) | Potency (MKL-1) | Potency (MKL-2)

O=C(NN1CCCC1)NS(=O)(=O)c1ccc(Cl)cc1
inactive: max response (CRL-7250) -14.3% | max response (HEK293) 2.09% | max response (HaCat [1]) -45.6% | max response (KB-3-1) 5.98% | max response (NIH3T3) 4.71% | Potency (MCC-13) | Potency (MCC-26) | Potency (MKL-1) | Potency (MKL-2)

COC(=O)/C=C(/C)N
inactive: max response (CRL-7250) -6.42% | outcome (HEK293) | outcome (HaCat [1]) | outcome (NIH3T3) | outcome (HACAT [2]) | outcome (HEK293T) | Potency (MCC-13) | Potency (MCC-26) | Potency (MKL-1) | Potency (MKL-2)

O=[N+]([O-])c1nccn1CO[C@@H](CO)[C@H](O)CO
inactive: max response (CRL-7250) -17.9% | max response (HEK293) 4% | outcome (HaCat [1]) | max response (KB-3-1) 2.05% | outcome (HACAT [2]) | Potency (MCC-13) | Potency (MCC-26) | Potency (MKL-1) | Potency (MKL-2)

Cc1ccccc1C(=O)N1CC/C(=N\OS(=O)(=O)O)c2ccc(Cl)cc21
inactive: max response (CRL-7250) 3.76% | max response (HEK293) -7.21% | max response (HaCat [1]) -13.2% | max response (KB-3-1) 9.71% | max response (NIH3T3) -8.25% | Potency (MCC-13) | Potency (MKL-1) | Potency (MKL-2)

COc1ccccc1OCC1CNC(=O)O1 (stereo not given)
inactive: max response (CRL-7250) -7.57% | max response (HEK293) 2.95% | max response (HaCat [1]) -20.6% | max response (KB-3-1) -0.906% | outcome (NIH3T3) | Potency (MCC-13) | Potency (MCC-26) | Potency (MKL-1) | Potency (MKL-2)

CN(CC1(C)CCCO1)S(=O)(=O)c1ccc(Cl)c(S(N)(=O)=O)c1 (stereo not given)
inactive: max response (CRL-7250) 1.85% | max response (HEK293) -6.48% | max response (HaCat [1]) -20.1% | outcome (KB-3-1) | Potency (MCC-13) | Potency (MCC-26) | Potency (MKL-1) | Potency (MKL-2)

Cn1cc(S(C)=O)c(=O)c2ccc(F)cc21 (stereo not given)
inactive: max response (CRL-7250) -2.16% | max response (HEK293) -2.1% | max response (HaCat [1]) -31% | max response (KB-3-1) 2.67% | outcome (NIH3T3) | Potency (MCC-13) | Potency (MCC-26) | Potency (MKL-1) | Potency (MKL-2)

CN1C(CSCC(F)(F)F)Nc2cc(Cl)c(S(N)(=O)=O)cc2S1(=O)=O (stereo not given)
inactive: max response (CRL-7250) -17.8% | max response (HEK293) 1.71% | max response (HaCat [1]) 4.02% | max response (KB-3-1) 38.2% | outcome (NIH3T3) | Potency (MCC-13) | Potency (MCC-26) | Potency (MKL-1) | Potency (MKL-2)

OCCCc1ccccc1
inactive: max response (CRL-7250) -10.6% | max response (HEK293) -4.71% | max response (HaCat [1]) -3% | max response (KB-3-1) -4.85% | outcome (NIH3T3) | Potency (MCC-13) | Potency (MCC-26) | Potency (MKL-1) | Potency (MKL-2)

CO[C@]1(NC(=O)CSC(F)F)C(=O)N2C(C(=O)O)=C(CSc3nnnn3CCO)CO[C@H]21
inactive: max response (CRL-7250) -1.31% | max response (HEK293) -23.2% | max response (HaCat [1]) 4.33% | outcome (KB-3-1) | max response (NIH3T3) 1.66% | Potency (MCC-13) | Potency (MKL-1) | Potency (MKL-2)

CC(=O)O[C@@H]1CC2C3CCc4cc(OC(=O)c5ccccc5)ccc4C3CCC2(C)[C@H]1OC(C)=O (stereo not given in full)
inactive: max response (CRL-7250) -8.96% | outcome (HEK293) | outcome (HaCat [1]) | max response (NIH3T3) 3.57% | outcome (HACAT [2]) | outcome (HEK293T) | Potency (MCC-13) | Potency (MCC-26) | Potency (MKL-1) | Potency (MKL-2)

C[C@]12CCC(=O)C=C1CC[C@@H]1[C@@H]2[C@@H](O)C[C@@]2(C)[C@H]1CC[C@]2(O)C(=O)COC(=O)CCC(=O)O
inactive: max response (CRL-7250) -0.174% | max response (HEK293) 3.66% | max response (HaCat [1]) -3.29% | max response (KB-3-1) -0.87% | outcome (NIH3T3) | Potency (MCC-13) | Potency (MCC-26) | Potency (MKL-1) | Potency (MKL-2)

CCCCCCCCCCCCCC[N+](C)(C)C
inactive: Potency (PC49)
active: Potency (P94_40) 6.31 µM | Potency (PAD) 10 µM | Potency (PC26) 6.01 µM | Potency (SC27B) 6.31 µM | Potency (TAB109) 4.47 µM | Potency (TAB113) 5.01 µM | Potency (TAB165) 5.62 µM | Potency (CRL-7250) 7.5 µM | Potency (HEK293) 2.66 µM | Potency (HaCat [1]) 5.96 µM | Potency (KB-3-1) 16.4 µM | Potency (NIH3T3) 23.7 µM | Potency (MCC-26) 16.8 µM | Potency (MKL-1) 1.19 µM | Potency (MKL-2) 1.19 µM
